In PubChem BioAssay:
Activity calls are given as the source filed them.

Key:
[1] = tested on: Plasmodium falciparum Sir2 (PF13_0152, Sir2A); test: pfSir2 binders on small-molecule microarrays, primary screen, biochemical, small-molecule microarray, 635 nm fluorescence (AID 1098); conditions: small-molecule microarray binding, fluorescence 635 nm; higher = more signal;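 also: score merges spot fluorescence intensity with its signal-to-noise ratio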
[2] = small-molecule microarray binders of probe aDKK1, primary screen, biochemical, biotinylated probe, 635/667 nm fluorescence (AID 1099); conditions: higher = more signal;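 also: score merges 667nm spot fluorescence with signal to noise across triplicate slides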
[3] = small-molecule microarray binders of probe aCHRDL2, primary screen, biochemical, biotinylated probe, 635/667 nm fluorescence (AID 1100); conditions: higher = more signal
[4] = splicing luciferase reporter signal modulators, primary screen, spliceosome inhibition project, cell-based, HEK293, splice +/- reporter (AID 1101); conditions: luminescence, 24 h, higher = more signal, called active from +8 up or from −8 down;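 also: HEK293 cells carrying a splicing-competent luciferase reporter gene; test concentration not given here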
[5] = target: Fibroblast growth factor 10 (Homo sapiens) (UniProt O15520); test: FGF10 binders on small-molecule microarrays, primary screen, biochemical, small-molecule microarray, 635 nm fluorescence (AID 1102); conditions: FGF10 binding, fluorescence 635 nm, higher = more signal
Chain of Fibroblast growth factor 10 (Homo sapiens) (O15520 whole entry, looked up): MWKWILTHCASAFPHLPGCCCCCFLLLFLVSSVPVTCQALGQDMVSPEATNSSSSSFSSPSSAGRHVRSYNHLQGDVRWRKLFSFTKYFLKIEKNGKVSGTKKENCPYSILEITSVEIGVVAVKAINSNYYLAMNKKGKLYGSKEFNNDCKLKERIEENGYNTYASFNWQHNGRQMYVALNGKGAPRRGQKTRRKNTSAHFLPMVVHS

[6] = tested on: glycogen synthase kinase-3 (GSK3A per assay name; protocol says GSK3B); test: GSK3 binders on small-molecule microarrays, primary screen, biochemical, small-molecule microarray, 635 nm fluorescence, GSK3A (AID 1103); conditions: small-molecule microarray binding, fluorescence 635 nm; higher = more signal; also: the record names both GSK3A and GSK3B
[7] = target: Epidermal growth factor receptor (Homo sapiens) (UniProt P00533); test: EGFR binders on small-molecule microarrays, primary screen, biochemical, small-molecule microarray, 635 nm fluorescence (AID 1104); conditions: EGFR binding, higher = more signal;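 also: score merges 667 nm emission intensity with spot signal to noise over triplicate slides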
Chain of Epidermal growth factor receptor (Homo sapiens) (P00533 whole entry, looked up): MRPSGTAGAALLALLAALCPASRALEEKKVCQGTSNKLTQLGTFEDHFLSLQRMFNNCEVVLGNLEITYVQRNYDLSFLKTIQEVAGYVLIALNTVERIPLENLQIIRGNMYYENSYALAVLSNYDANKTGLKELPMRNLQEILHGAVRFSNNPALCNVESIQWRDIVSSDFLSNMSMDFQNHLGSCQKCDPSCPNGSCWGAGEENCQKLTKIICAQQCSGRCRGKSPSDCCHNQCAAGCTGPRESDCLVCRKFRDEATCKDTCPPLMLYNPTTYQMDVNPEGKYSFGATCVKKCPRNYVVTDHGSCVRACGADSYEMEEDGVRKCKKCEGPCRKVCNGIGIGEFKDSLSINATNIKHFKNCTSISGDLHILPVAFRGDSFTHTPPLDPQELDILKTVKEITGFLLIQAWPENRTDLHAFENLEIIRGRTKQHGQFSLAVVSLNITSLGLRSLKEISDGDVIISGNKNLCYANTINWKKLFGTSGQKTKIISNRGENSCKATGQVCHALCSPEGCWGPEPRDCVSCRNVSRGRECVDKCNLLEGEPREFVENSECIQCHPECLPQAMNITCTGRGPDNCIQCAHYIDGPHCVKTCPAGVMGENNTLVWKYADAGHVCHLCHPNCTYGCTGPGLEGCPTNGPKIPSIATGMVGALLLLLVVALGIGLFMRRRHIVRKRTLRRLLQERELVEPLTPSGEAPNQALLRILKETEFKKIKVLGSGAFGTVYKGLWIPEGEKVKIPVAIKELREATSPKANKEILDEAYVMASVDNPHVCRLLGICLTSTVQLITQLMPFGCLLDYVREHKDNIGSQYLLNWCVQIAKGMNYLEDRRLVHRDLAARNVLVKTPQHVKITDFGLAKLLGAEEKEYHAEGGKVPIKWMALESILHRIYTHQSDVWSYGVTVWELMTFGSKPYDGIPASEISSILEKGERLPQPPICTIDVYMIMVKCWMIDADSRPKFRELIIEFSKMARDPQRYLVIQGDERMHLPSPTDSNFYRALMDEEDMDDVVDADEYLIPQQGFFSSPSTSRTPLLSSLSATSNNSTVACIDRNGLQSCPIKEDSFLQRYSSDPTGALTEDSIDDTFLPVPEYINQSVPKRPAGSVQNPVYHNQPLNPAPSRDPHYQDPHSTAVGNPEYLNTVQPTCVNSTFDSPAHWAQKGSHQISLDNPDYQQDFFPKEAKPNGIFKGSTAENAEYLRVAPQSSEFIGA

[8] = target: Follistatin-related protein 3 (Homo sapiens) (UniProt O95633); test: FSTL3 binders on small-molecule microarrays, primary screen, biochemical, small-molecule microarray, 635 nm fluorescence (AID 1105); conditions: FSTL3 binding, higher = more signal;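 also: score merges emission near 667 nm and signal to noise per printed spot across three slides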
Chain of Follistatin-related protein 3 (Homo sapiens) (O95633 whole entry, looked up): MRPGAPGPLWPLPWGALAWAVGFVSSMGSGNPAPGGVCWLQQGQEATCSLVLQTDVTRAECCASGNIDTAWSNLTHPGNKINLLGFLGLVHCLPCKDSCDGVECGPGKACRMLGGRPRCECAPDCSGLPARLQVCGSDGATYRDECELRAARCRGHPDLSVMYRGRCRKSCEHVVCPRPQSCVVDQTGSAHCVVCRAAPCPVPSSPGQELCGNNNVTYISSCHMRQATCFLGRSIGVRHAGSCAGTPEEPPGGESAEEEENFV

[9] = target: Dickkopf-related protein 1 (Homo sapiens) (UniProt O94907); test: DKK1 binders on small-molecule microarrays, primary screen, biochemical, small-molecule microarray, 635 nm fluorescence scan (AID 1106); conditions: DKK1 binding, higher = more signal;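 also: score merges emission near 667 nm with signal to noise over three replicate slides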
Chain of Dickkopf-related protein 1 (Homo sapiens) (O94907 whole entry, looked up): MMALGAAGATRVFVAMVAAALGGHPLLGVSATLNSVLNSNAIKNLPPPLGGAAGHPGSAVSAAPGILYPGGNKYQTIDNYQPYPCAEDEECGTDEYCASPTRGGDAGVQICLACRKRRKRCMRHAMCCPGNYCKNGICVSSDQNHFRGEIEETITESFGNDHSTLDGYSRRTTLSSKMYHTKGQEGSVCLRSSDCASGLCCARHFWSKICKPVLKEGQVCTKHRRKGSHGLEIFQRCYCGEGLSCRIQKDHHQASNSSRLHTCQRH

[10] = tested on: Inhibin beta A chain (activin A); test: INHBA (activin A) binders on microarrays, primary screen, biochemical, small-molecule microarray, 635 nm fluorescence scan (AID 1107); conditions: small-molecule microarray binding, higher = more signal;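 also: mouse activin A protein probed at 4.33 µg/mL on printed slides; score merges bound-protein fluorescence near 667 nm with spot signal-to-noise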
[11] = tested on: Human papillomavirus type 1a protein E7 (residues 44-93); test: HPV1a E7 fragment binders on microarrays, primary screen, biochemical, small-molecule microarray, residues 44-93, 635 nm fluorescence (AID 1108); conditions: small-molecule microarray binding, fluorescence 635 nm; higher = more signal;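 also: E7 fragment applied at 1 µg/mL in TBST for 1 h at 4 C; score combines spot fluorescence with its signal to noise ratio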
[12] = modulators of HCV replicon luciferase signal, primary screen, HCV replication inhibitor project, Huh7 cells, luciferase reporter (AID 1109); conditions: 48 h, higher = more signal;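 also: huh7 hepatoma cells harbouring a luciferase neomycin HCV replicon reporter; luciferase luminescence as measure of HCV replicon replication; test concentration not given here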
[13] = target: Left-right determination factor 2 (Homo sapiens) (UniProt O00292); test: LEFTY2 binders on small-molecule microarrays, primary screen, biochemical, small-molecule microarray, 635 nm fluorescence scan (AID 1110); conditions: LEFTY2 binding, higher = more signal
Chain of Left-right determination factor 2 (Homo sapiens) (O00292 whole entry, looked up): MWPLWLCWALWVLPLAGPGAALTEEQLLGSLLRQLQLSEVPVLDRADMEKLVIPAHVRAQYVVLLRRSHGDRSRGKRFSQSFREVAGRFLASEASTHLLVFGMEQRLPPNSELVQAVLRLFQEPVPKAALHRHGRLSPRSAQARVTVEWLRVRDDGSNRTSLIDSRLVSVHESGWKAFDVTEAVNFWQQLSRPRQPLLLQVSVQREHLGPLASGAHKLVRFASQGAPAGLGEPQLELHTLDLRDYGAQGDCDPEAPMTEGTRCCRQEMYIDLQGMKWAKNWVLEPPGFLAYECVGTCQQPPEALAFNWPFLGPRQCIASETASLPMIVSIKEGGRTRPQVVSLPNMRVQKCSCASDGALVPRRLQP

[14] = target: Calmodulin-1 (Homo sapiens) (UniProt P0DP23); test: CALM1 binders on microarrays, EGTA buffer, profiling panel, biochemical, small-molecule microarray, Cy5-labelled CALM1 (AID 1111); conditions: Cy5-CALM1 binding fluorescence, higher = more signal;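 also: labelled calmodulin applied in Tris saline Tween buffer holding calcium plus EGTA and DTT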
[15] = target: Calmodulin-1 (Homo sapiens) (UniProt P0DP23); test: calcium-bound CALM1 binders on microarrays, profiling panel, artefact control for SMM control-protein annotation, biochemical, small-molecule microarray, Cy5-labelled CALM1, plus calcium (AID 1112); conditions: Cy5-CALM1 binding fluorescence, higher = more signal;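 also: score merges spot fluorescence with signal to noise from triplicate slides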
[16] = small-molecule microarray binders of probe aWnt5a, primary screen, biochemical, biotinylated probe, 635/667 nm fluorescence (AID 1113); conditions: higher = more signal;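 also: score merges 667 nm fluorescence intensity with signal-to-noise per printed feature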
[17] = small-molecule microarray binders of probe aShh, primary screen, biochemical, biotinylated probe, 635/667 nm fluorescence (AID 1114); conditions: higher = more signal;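 also: probe is biotin-labelled aShh protein from a stem cell growth factor screen; measures binding of labelled protein to compounds printed on the slide; score merges feature fluorescence at 667 nm with signal-to-noise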
[18] = small-molecule microarray binders of probe aNog, primary screen, biochemical, biotinylated probe, 635/667 nm fluorescence (AID 1115); conditions: higher = more signal;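 also: probe is biotinylated aNog protein used at 0.15 µg/mL for 1 h at 4 C; z-score combines 667 nm fluorescence of each spot with its signal to noise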
[19] = target: Torsin-1A-interacting protein 1 (Homo sapiens) (UniProt Q5JTV8); test: LAP1 binders from COS7 cell lysate, primary screen, small-molecule microarray, 635/667 nm fluorescence (AID 1116); conditions: COS7-hLAP1 lysate binding, 635 nm fluorescence, higher = more signal
Chain of Torsin-1A-interacting protein 1 (Homo sapiens) (Q5JTV8 whole entry, looked up): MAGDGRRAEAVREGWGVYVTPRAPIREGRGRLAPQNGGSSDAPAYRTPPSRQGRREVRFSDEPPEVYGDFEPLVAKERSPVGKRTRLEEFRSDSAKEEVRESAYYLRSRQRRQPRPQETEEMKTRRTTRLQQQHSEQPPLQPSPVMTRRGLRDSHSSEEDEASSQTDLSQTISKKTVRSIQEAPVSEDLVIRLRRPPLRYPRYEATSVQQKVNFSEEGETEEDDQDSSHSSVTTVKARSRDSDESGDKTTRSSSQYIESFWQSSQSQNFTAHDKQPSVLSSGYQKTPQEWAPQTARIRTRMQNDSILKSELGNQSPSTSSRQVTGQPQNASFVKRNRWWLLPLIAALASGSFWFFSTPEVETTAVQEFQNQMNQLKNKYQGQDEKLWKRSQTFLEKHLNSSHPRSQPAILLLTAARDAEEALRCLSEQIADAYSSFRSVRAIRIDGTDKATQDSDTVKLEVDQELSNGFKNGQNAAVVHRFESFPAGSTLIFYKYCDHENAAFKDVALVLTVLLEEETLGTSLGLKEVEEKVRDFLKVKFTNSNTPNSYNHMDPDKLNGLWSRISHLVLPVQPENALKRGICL

[20] = target: Alpha-bungarotoxin (Bungarus multicinctus) (UniProt P60615); test: alpha-bungarotoxin binders on microarray, profiling panel, artefact control for SMM control protein annotation, biochemical, small-molecule microarray, Alexa647 label, 635/667 nm fluorescence (AID 1117); conditions: alpha-BTX-A647 binding fluorescence, higher = more signal
Chain of Alpha-bungarotoxin (Bungarus multicinctus) (P60615 whole entry, looked up): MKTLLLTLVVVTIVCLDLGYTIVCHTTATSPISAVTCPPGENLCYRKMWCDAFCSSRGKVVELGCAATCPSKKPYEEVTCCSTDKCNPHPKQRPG

Compound | composite z-score [1] | composite z-score [2] | composite z-score [3] | z-score [4] | composite z-score [5] | composite z-score [6] | composite z-score [7] | composite z-score [8] | composite z-score [9] | composite z-score [10] | composite z-score [11] | z-score [12] | composite z-score [13] | composite z-score [14] | composite z-score [15] | composite z-score [16] | composite z-score [17] | composite z-score [18] | composite z-score [19] | composite z-score [20]
CCc1cc2c(nc1CC)CCN(CCC(C)=NOCC[C@@H]1C=C[C@H](OC(C)=O)[C@@H](COC(C)=O)O1)C2 | 1.05 | 0.0092 | 0.343 | 0.192 (inactive) | -0.0488 | 0.459 | 0.789 | 0.332 | 0.301 | 1.29 | 1.11 | -0.879 | 0.879 | -0.307 | -1.2 | 0.0209 | -0.167 | -0.4 | 1.01 | 0.147
CC(C)CON=C1C[C@@H](O)[C@@H](O)[C@@H]2[C@@H]3C(=O)N([C@@H](C)c4ccccc4)C(=O)[C@@H]3CC[C@@H]12 | -0.201 | 0.083 | 0.767 | 0.226 (inactive) | 0.266 | -0.0708 | 0.191 | -0.279 | -0.24 | 0.467 | -0.0319 | -0.265 | 0.236 | -0.231 | -0.282 | -0.124 | -0.289 | -0.222 | 0.179 | 0.0887
CSCC[C@@H]1NC(=O)CC=C[C@@H](C)COC(=O)[C@H](C)COC1=O | 0.926 | -0.641 | -2.03 | -0.841 (inactive) | 1.49 | 0.781 | 1.67 | 1.23 | 2.31 | -2.83 | -1.63 | 0.894 | 1.71 | -2.28 | -3.17 | -0.286 | -0.0035 | -0.321 | 0.443 | -1.96
C[C@H]1CC[C@H]2C(=O)N[C@H](Cc3ccccc3)C(=O)N2[C@@H]1c1ccccc1 | -0.427 | 0.176 | -0.225 | -0.0985 (inactive) | 0.136 | -0.0595 | 0.353 | 0.185 | 0.768 | 0.595 | -1.38 | -0.283 | 0.395 | -0.742 | -0.194 | -0.127 | 0.37 | -0.0428 | 0.51 | -0.009
CCO[C@H](c1cc(OC)cc([N+](=O)[O-])c1OC)[C@H](C)[C@@H](OC)[C@H](C)C=CCC(=O)OC | 0.535 | 0.481 | -0.133 | -0.188 (inactive) | 0.278 | 0.188 | 0.835 | 0.723 | -0.359 | -0.334 | 0.488 | 0.899 | -0.0609 | 0.379 | -0.103 | -0.0383 | -0.138 | -0.445 | -0.0844 | 0.696
CCN1C(=O)[C@H]2[C@H]3[C@H](O)[C@H](O)CC(=NO[C@@H]4O[C@H](CO)[C@@H](O)[C@H](O)[C@H]4O)[C@H]3CC[C@H]2C1=O | 0.0675 | -0.219 | -0.447 | -0.0478 (inactive) | 0.456 | 0.342 | 0.933 | 0.619 | 0.611 | 0.182 | 0.442 | 1.2 | 0.486 | -0.354 | -1.04 | -0.0529 | 0.204 | 0.117 | 0.196 | 0.497
O=C(NCCC[N+]1=CC=NC1c1ccccc1)N1CCCc2nc(-c3ccc(Br)cc3)ccc21 (stereo not given) | 1.02 | -0.128 | -0.346 | -0.106 (inactive) | 0.0448 | 0.212 | 0.221 | -0.0767 | 0.42 | 0.435 | 0.107 | -3.49 | 0.498 | 0.626 | 0.0894 | -0.0145 | 0.0141 | 0.0481 | 0.0439 | -0.436
CC(CCN1CCc2nc(-c3ccccc3)c(-c3ccccc3)cc2C1)=NOC(C)CN1CCCc2nc(C)c(C)cc21 (stereo not given) | 0.934 | 0.196 | -0.218 | 1.12 (inactive) | 0.942 | 1.02 | 0.603 | 1.02 | 0.732 | 0.858 | 1.39 | -3.08 | 0.848 | 0.637 | -0.0431 | 0.0017 | 0.267 | 0.378 | 0.825 | 1.03
C=CC[C@@H]1C=C[C@H](ON=C2C[C@@H](O)[C@@H](O)[C@@H]3[C@@H]4C(=O)N(CC)C(=O)[C@@H]4CC[C@@H]23)[C@@H](CO)O1 | -0.487 | -0.428 | -0.562 | -1.2 (inactive) | 0.156 | -0.653 | -0.0239 | -0.339 | 0.106 | 0.535 | -0.573 | 0.0355 | 0.13 | -0.758 | -0.777 | -0.131 | 0.116 | 0.0541 | -0.164 | -1.03
CCN1C(=O)[C@H]2[C@@H]3C(=CC[C@H]2C1=O)C(=O)[C@H]1O[C@H]1[C@H]3O | 0.641 | -0.409 | -0.722 | 17 (active) | 1.06 | 1.11 | 0.827 | 1.28 | 1.17 | 0.065 | 0.53 | -5.32 | 0.705 | -0.575 | -1.4 | 0.0559 | -0.138 | -0.144 | 0.282 | 0.0607
CC(C)=NO[C@H](C)c1cn([C@@H]2COC[C@H]2O)nn1 | 0.52 | -0.0146 | -0.607 | -0.413 (inactive) | 0.728 | 0.788 | 0.539 | 0.67 | 0.669 | -0.0201 | 0.427 | 0.78 | 0.48 | -0.312 | -0.956 | -0.169 | -0.138 | -0.216 | 0.26 | 0.159
CC(=O)OC[C@H]1O[C@H](CC=NO[C@@H](C)c2cn([C@H](CO)Cc3ccccc3)nn2)C=C[C@@H]1OC(C)=O | 0.775 | 0.101 | -0.624 | -1.54 (inactive) | 1.07 | 0.517 | 0.387 | 1.06 | 1.05 | -0.383 | 0.949 | -1.02 | 0.656 | -0.16 | -0.174 | -0.176 | 0.194 | 0.158 | 1.03 | 1.56
COC(=O)C1=C(C)N(Cc2ccccc2)C2=C3C(=O)OCC[C@@H]3[C@@](O)(C(=O)OC)C(=O)N2[C@@H]1c1ccccc1 | 0.126 | -0.117 | -0.538 | -0.403 (inactive) | 0.325 | 0.51 | 0.526 | 0.495 | 0.563 | 0.312 | -0.0816 | 0.935 | 0.528 | -0.0583 | -0.689 | -0.13 | 0.0278 | -0.189 | -0.207 | 0.415
COC(=O)[C@H](C)NC(=O)CCC1CC(OC(=O)NCc2cccc3ccccc23)CC2(CCCC(COC(=O)NCCOc3ccccc3)O2)O1 (stereo not given in full) | 1.1 | -0.357 | -0.413 | -0.834 (inactive) | 0.411 | 0.526 | 0.148 | 0.319 | -0.303 | -0.143 | 1.33 | -0.682 | 0.43 | 1.33 | -0.232 | -0.251 | -0.138 | -0.559 | 0.347 | 0.862
